Screens deposited in PubChem by several laboratories.
Shown are actives, neighbours in structure and some others; about 4.2% of the full set was active somewhere.
AHR act – AHR activators, primary screen, cell-based, luminescence, luciferase reporter, human; Aryl hydrocarbon receptor (Homo sapiens), P35869; AHR-responsive luciferase reporter cells; activation, % at 5 µM; 320,000 tested, 2.5% active; in the data active = activation above about 47%
Target sequence (P35869 whole entry, looked up): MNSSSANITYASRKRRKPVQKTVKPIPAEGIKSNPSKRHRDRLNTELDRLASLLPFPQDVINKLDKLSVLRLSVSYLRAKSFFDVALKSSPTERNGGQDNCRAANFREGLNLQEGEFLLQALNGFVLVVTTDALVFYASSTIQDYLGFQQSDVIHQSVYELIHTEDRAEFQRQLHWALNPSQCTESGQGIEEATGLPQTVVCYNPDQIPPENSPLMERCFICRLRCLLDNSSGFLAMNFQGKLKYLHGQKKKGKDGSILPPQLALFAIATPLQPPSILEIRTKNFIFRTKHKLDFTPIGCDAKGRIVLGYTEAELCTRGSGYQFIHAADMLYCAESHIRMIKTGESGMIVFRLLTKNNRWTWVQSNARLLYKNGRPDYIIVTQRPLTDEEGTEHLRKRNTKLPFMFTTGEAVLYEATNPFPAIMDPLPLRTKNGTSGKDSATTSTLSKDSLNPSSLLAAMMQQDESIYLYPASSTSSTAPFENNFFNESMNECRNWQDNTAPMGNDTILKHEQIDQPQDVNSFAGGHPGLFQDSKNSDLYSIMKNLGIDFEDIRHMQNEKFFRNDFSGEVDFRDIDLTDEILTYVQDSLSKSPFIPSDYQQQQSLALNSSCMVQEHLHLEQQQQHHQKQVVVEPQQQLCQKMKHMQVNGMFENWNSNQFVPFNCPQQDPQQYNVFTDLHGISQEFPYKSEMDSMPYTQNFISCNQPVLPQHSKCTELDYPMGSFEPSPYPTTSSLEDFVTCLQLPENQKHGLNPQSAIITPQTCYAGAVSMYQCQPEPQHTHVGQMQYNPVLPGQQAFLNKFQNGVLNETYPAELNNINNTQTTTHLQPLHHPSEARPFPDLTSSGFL
Wnt act – Wnt/beta-catenin pathway activators, primary screen, cell-based, plate reader, single point | Wnt/beta-catenin reporter cell assay, activator | activation, % at 9.35 µM | 300,000 tested, 1.2% active; in the data active = activation above about 30%, passing the limit was not always enough; inconclusive = no clear call, values can overlap the other calls
FXN GAA850 act – FXN promoter activators, primary screen, cell-based, luciferase luminescence, HEK293 lucGAA850. HEK293 lucGAA850 FXN promoter luciferase reporter, 24 h; percent of 10 µM SAHA response. activation, % at 6 µM. 360,000 tested, 0.56% active;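 active = activation above the average of all compounds screened plus 3 SD, cutoff fixed separately per campaign, cut at about 7.5% in these data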
MITF TRPM1 HTS – activators of MITF-driven TRPM1 promoter reporter, primary screen, cell-based, SK-MEL-5, luciferase, single point; SK-MEL-5 TRPM1-promoter luciferase, 24 h; % of positive control, neutral wells = 0; 300,000 tested, 0.75% active; activation, % at 12.5 µM;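 active = mean activation of at least 80% with every replicate also reaching 80%; inconclusive = mean reaches 80% but some replicate falls short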
esBAF inh – Bmi1 luciferase reporter increase in mESCs, primary screen, esBAF inhibitor project, mouse ES cells, Bmi1 luciferase knock-in, single point; 24 h; 100% = twice the neutral-well signal; reporter increase, % at 12.5 µM; 350,000 tested, 2% active; in the data active = activation above about 40%; inconclusive = no clear call, values can overlap the other calls;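 also: a rise in the Bmi1 reporter signal indicates esBAF inhibition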
A number is an active result; 0 = inactive; ? = inconclusive; - = not tested or not shown; ! = not active in a repeat.

SMILES | AHR act | Wnt act | FXN GAA850 act | MITF TRPM1 HTS | esBAF inh
CC(C)(C)N1C(=O)c2ccc(C(=O)Nc3ccc(O)cc3)cc2C1=O | 0 | 48.3 | 0 | - | ?
O=C(NCCc1ccccc1)[C@H]1[C@H](CO)[C@H]2Cn3c(cccc3=O)[C@@H]1N2C(=O)C1CCC1 | - | - | - | - | 0
CO[C@H]1CN(C)C(=O)c2ccc(NC(C)=O)cc2OC[C@@H](C)N(C(=O)c2ccccc2F)C[C@@H]1C | - | - | - | - | 0
Cc1ccc(NC(=O)c2sc3nc(C)cc(C)c3c2N)cc1 | 0 | 36.1 | 0 | 83.2 | 0
CCCC(=O)Nc1ccc2c(c1)OC[C@@H](C)N(Cc1cccc(F)c1)C[C@H](C)[C@H](OC)CN(C)C2=O | - | - | - | - | 0
Cc1cc(C(=O)CSc2nnnn2C)c(C)n1-c1cccc(F)c1 | 0 | - | 0 | 98.1 | 0
CC(=O)c1ccc(N/C=C/C(=O)c2ccc(Br)cc2)cc1 | 0 | 0 | 0 | - | 46
C[C@@H]1CN([C@H](C)CO)C(=O)c2cccc(NC(=O)Nc3ccc(C(F)(F)F)cc3)c2O[C@@H]1CN(C)S(=O)(=O)c1cccs1 | - | - | - | - | 0
Cc1nnc(SCC(=O)Nc2ccccc2)c2ccccc12 | 0 | 0 | 0 | 0 | 68.9
C[C@@H]1CCCCO[C@H](CN(C)C(=O)NC2CCCCC2)[C@@H](C)CN([C@H](C)CO)C(=O)c2cc(NC(=O)CCCN(C)C)ccc2O1 | - | - | - | - | 0
CC1Oc2ccccc2C=C1/C=N/NC(=O)c1ccccc1 (stereo not given) | 0 | 37 | 0 | 89 | -
O=C(CSc1ccc(C(F)(F)F)cc1[N+](=O)[O-])Nc1ccccc1 | 48 | - | 0 | 0 | 0
CCC1(CC)Nc2ccccc2C(=O)N1c1ccc(OC)cc1 | 0 | 53 | 0 | 0 | -
COc1ccc(-c2[nH]ncc2CNC(C)c2ccccc2Cl)cc1F (stereo not given) | 0 | 43 | 0 | 0 | 0
CSc1nc(-c2ccccc2)nc(N2CCOCC2)c1C(C)=O | 69 | 0 | 0 | 0 | -
COc1ccc(NC(=O)N(C)C[C@H]2Oc3ccc(NS(=O)(=O)c4ccc(F)cc4)cc3CC(=O)N([C@@H](C)CO)C[C@@H]2C)cc1 | - | - | - | - | 0
O=C1N(Cc2cccc(Cl)c2)C[C@@H]2C[C@@H](c3ccccn3)N3CCC[C@@]123 | 0 | 33 | 0 | 0 | 0
C[C@@H]1CN([C@H](C)CO)C(=O)Cc2cc(NS(=O)(=O)c3ccccc3)ccc2O[C@H]1CN(C)C | - | - | - | - | 0
S=c1nc(-c2ccccc2)n(-c2ccccc2)[nH]1 | 0 | 0 | 0 | 0 | 0
CNC(=O)C[C@@H]1CC[C@@H]2[C@H](COC[C@@H](O)CN2Cc2ccc(Cl)c(Cl)c2)O1 | - | - | - | - | 0
C#CCn1cc(Cl)cc(C(=O)Nc2ccccc2)c1=O | 62 | 0 | 0 | 0 | -
COc1cc(OC)c(NC(=O)c2cncn2-c2ccc(F)cc2)cc1Cl | 65 | 0 | 0 | 0 | 0
COc1cc(/C=N/Nc2ccc(F)cc2F)cc(OC)c1OC | 70 | 0 | 0 | 0 | -
O=c1c2cc(Cl)ccc2nc(-c2ccc([N+](=O)[O-])cc2)n1O | 0 | 0 | 0 | 0 | -
Cc1c(OCC(F)(F)F)ccnc1CS(=O)c1nc2ccccc2[nH]1 (stereo not given) | 0 | 0 | 0 | 0 | 47.7!
SMILES | AHR act | Wnt act | FXN GAA850 act | MITF TRPM1 HTS | esBAF inh
C[C@H](CO)N1C[C@H](C)[C@H](CN(C)Cc2ccc(C(F)(F)F)cc2)OCCCC[C@H](C)Oc2ccc(NS(=O)(=O)c3ccc(F)cc3)cc2C1=O | - | - | - | - | 0
Cc1cccc(Cc2cnc(NC(=O)C3=NCCN3)s2)c1 | 0 | 0 | 0 | 0 | 0
O=C(NNC(=S)Nc1ccc(Cl)cc1)c1ccccc1OC(F)F | 104 | 0 | 0 | 0 | -
C[C@@H]1CN([C@H](C)CO)C(=O)c2cc(C#CC3CCCCC3)cnc2O[C@@H]1CN(C)C | - | - | - | - | 0
O=C(Nc1ccccc1O)c1ccc(Cl)cc1 | 66.4 | 0 | 0 | 0 | 0
OC(COc1ccc(Cl)cc1Cl)Cn1ccnc1 (stereo not given) | 47 | 0 | 0 | 0 | 0
CC(=O)c1c(C)[nH]c(C(=O)NCc2ccccc2)c1C | 0 | - | 0 | 0 | 0
O=c1oc2ccc(Cl)cc2nc1/C=C(\O)c1cccs1 | 0 | 0 | 0 | - | -
COc1ccc(S(=O)(=O)N(C)C[C@@H]2Oc3c(NC(=O)Nc4ccc(C(F)(F)F)cc4)cccc3C(=O)N([C@@H](C)CO)C[C@@H]2C)cc1 | - | - | - | - | 0
Cc1ccc(NC(=S)N=Nc2c(O)[nH]c3ccccc23)cc1 | 0 | 0 | 0 | 0 | -
CO[C@@H]1CN(C)C(=O)c2cc(NC(=O)NC(C)C)ccc2OC[C@H](C)N(C(=O)C2CCC2)C[C@@H]1C | - | - | - | - | 0
Cc1ccoc1C(=O)Nc1cccc2ccccc12 | - | 0 | 0 | 0 | 42.1
Cc1ccc(C(=O)N/C(=C\c2ccc(-c3cccc([N+](=O)[O-])c3)o2)C(=O)NC(C)(C)C)cc1 | 56 | 0 | 0 | 0 | -
O=C(N/N=C/c1ccc(OC(=O)c2ccccc2Cl)cc1)c1ccccn1 | 0 | - | 0 | 96.5 | -
O=C(N[C@@H]1CC[C@@H](CCNS(=O)(=O)c2ccc(F)cc2)O[C@H]1CO)C1CCC1 | - | - | - | - | 0
C[C@H](CO)N1C[C@H](C)[C@H](CN(C)Cc2ccncc2)Oc2cc(C3=CCCCC3)ccc2S1(=O)=O | - | - | - | - | 0
Clc1ccc(OCCn2ccnc2)c(Cl)c1 | 0 | - | 0 | 0 | 0
O=[N+]([O-])c1ccc(NN=Cc2ccc3c(c2)OCO3)nc1 | - | 0 | 0 | 0 | 93.3
CCOc1ccc(-n2c(COc3ccc(C)cc3)nnc2SCC(N)=O)cc1 | 0 | 71 | 0 | - | 0
C[C@H](CO)N1C[C@H](C)[C@H](CN(C)S(=O)(=O)c2cn(C)cn2)Oc2ccc(NC(=O)CCC(F)(F)F)cc2C1=O | - | - | - | - | 0
CCCNC(=O)C[C@@H]1C[C@@H]2c3cc(NC(=O)C4CCOCC4)ccc3O[C@@H]2[C@@H](CO)O1 | - | - | - | - | 0
Cc1ccc(S(=O)(=O)Nc2cccc(-c3ccc(N4CCCCCC4)nn3)c2)cc1C | 0 | 0 | 0 | 0 | 46
O=C(COc1ccccc1Br)c1ccc2c(c1)OCO2 | 0 | 0 | 0 | 0 | 43
CN1C(=O)c2cc(NS(C)(=O)=O)ccc2OC[C@H]2O[C@@H](CC(=O)NC3CCCCC3)CC[C@H]21 | - | - | - | - | 0
Clc1ccc(/C=C/c2ncc3ccccn23)cc1 | 0 | 41 | 0 | 0 | -
SMILES | AHR act | Wnt act | FXN GAA850 act | MITF TRPM1 HTS | esBAF inh
CCN1CCN(C(=O)c2cc(COc3ccc(C(C)=O)cc3OC)on2)CC1 | 0 | 38 | 0 | 0 | 71
O=C(O)CCSCCCN1C(=O)c2cccc3cccc(c23)C1=O | 49 | 0 | 0 | 0 | -
O=C1c2ccccc2C(=O)c2[nH]cnc21 | - | 0 | 0 | 0 | 0
CC(C)NC(=O)N(C)C[C@H]1Oc2ccc(NC(=O)CCN3CCOCC3)cc2C(=O)N([C@@H](C)CO)C[C@H]1C | - | - | - | - | 0
O=C(NCc1cccc(Cl)c1)c1ccc(-c2cccnc2)c2ccoc12 | - | 0 | 0 | - | 0
COc1cccc(N/C=C/C(=O)c2ccc(Br)cc2)c1 | 0 | - | 0 | 0 | 0
O=C(CCCC(=O)c1ccc(F)cc1)c1ccc(F)cc1 | 0 | 37 | 0 | 131 | 55
O=C(COc1ccc(F)cc1Cl)NC1CCCCCC1 | 0 | 39.8 | 0 | ? | ?
CC(=O)NNc1nc(-c2ccc(NC(C)=O)cc2)cs1 | 0 | 0 | 0 | 0 | -
